Out of some 1,900 compounds screened, about 40 (2%) showed an effect of 50% or more. Many of the other results were omitted from the sample, so strong results are more common in it than they were.
What follows are molecules tested against human SGLT1 (hSGLT1) (human, UniProt P13866) (assay: primary screen, percent of control activity; higher = less effect of the substance). Settings: 50 µM.
Parameters: single well
Experimental: Two days before the assay, CHO‐wild type and CHO‐hSGLT1 cells were seeded in maintenance medium at 25 000 cells/well in clear‐bottom black 96‐well cell culture plates. Before the assay, cells were washed 3 times with 150 μL/well D‐glucose free DMEM with 0.3% (w/v) BSA. Library compounds at 50 μmol/L (singlicate) prepared in D‐glucose free DMEM with 160 μmol/L 1‐NBD‐glucose and 0.3% (w/v) BSA and negative controls (triplicate) were added at 100 μL/well and placed in a humidified incubator at 37°C with 5% CO2 for 90 minutes. Next, cells were washed 3 times with DMEM with 0.3% (w/v) BSA (150 μL/well). Care was taken to remove all medium after the last wash. Finally, 1‐NBD‐glucose was extracted from the cells by adding 10 μL/well isopropanol and orbital shaking for 5 minutes at 600 rpm, followed by incubation in the dark for 30 minutes. Fluorescence was measured on a Tecan Infinite M200 Microplate Reader (Tecan, Männedorf, Switzerland) with excitation at 445 nm and emission at 525 nm. The amount of 1‐NBD‐glucose taken up by the CHO‐wild type or CHO‐hSGLT1 cells in the presence or absence of test compounds was interpolated from 1‐NBD‐glucose calibration standards. The background uptake by CHO‐wild type was subtracted from the uptake by CHO‐hSGLT1. Background corrected uptake with test compound was expressed as a percentage of corrected uptake without test compound.

Chain of human SGLT1 (hSGLT1) (P13866 whole entry, looked up): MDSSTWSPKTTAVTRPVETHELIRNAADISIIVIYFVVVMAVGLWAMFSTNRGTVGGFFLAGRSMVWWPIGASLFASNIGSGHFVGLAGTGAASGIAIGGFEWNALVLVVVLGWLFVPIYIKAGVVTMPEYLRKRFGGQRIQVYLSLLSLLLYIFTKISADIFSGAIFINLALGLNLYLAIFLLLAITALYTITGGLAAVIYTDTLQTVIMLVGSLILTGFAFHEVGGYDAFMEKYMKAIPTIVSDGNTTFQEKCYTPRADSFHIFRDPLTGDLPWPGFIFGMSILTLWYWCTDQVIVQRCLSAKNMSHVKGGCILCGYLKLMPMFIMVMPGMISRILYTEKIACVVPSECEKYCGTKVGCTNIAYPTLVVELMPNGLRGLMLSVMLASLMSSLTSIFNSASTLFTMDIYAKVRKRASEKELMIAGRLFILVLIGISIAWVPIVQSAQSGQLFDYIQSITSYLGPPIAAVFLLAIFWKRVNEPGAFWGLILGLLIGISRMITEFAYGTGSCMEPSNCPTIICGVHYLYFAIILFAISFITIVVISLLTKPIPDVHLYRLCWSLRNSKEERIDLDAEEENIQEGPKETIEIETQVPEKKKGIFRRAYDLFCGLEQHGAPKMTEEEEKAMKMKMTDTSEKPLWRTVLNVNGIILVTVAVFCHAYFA

SMILES | NORMALIZED SGLT1 ACTIVITY (%)
CC(=O)CC1CCCCN1.Cl (centres unmarked) | 86
CS(=O)(=O)O.OC(CCN1CCCCC1)(c1ccccc1)c1ccccc1 | 101
CCOP(=S)(OCC)Oc1cc(C)nc(C(C)C)n1 | 107
C[N+](C)(C)CCO.[Cl-] | 97
COc1ccc(CCC(=O)c2c(O)cc(O[C@@H]3O[C@H](CO)C(O)[C@H](O)C3O[C@@H]3O[C@@H](C)[C@H](O)[C@@H](O)[C@H]3O)cc2O)cc1O (some centres unmarked) | 143
Oc1cc(O)cc(/C=C/c2ccccc2)c1 | 39
COc1cc2c(cc1OC)C1C(=O)c3c(O)cc4c(c3OC1CO2)C=CC(C)(C)O4 (centres unmarked) | 283
Cl.Cl.NNCc1cccc(O)c1 | 149
CNC(C)[C@@H]1CC[C@@H](N)[C@@H](OC2[C@@H](N)C[C@@H](N)[C@H](OC3OC[C@](C)(O)[C@H](NC)[C@H]3O)[C@H]2O)O1.O=S(=O)(O)O (some centres unmarked) | 95
O=C(O)Cc1nn(Cc2ccc(Br)cc2F)c(=O)c2ccccc12 | 180
C[C@H]1[C@H](C)CC[C@]2(C(=O)O)CC[C@]3(C)C(=CC[C@@H]4[C@@]5(C)CC[C@H](O)C(C)(C)[C@@H]5CC[C@]43C)[C@H]12 | 84
O=C(Cn1ccnc1[N+](=O)[O-])NCCO | 119
CC(C)CCCC(C)[C@H]1CCC2C3C(=O)C=C4C[C@@H](O)CC[C@]4(C)C3CC[C@@]21C (some centres unmarked) | 95
CC(=O)Oc1ccc(/C=C/c2cc(OC(C)=O)cc(OC(C)=O)c2)cc1 | 222
CC(C)=CCOc1c2occc2cc2ccc(=O)oc12 | 161
O=C(O)COc1ccc(Cl)cc1Cl | 196
CC1=CC(=O)C2=C(C)CC[C@@H]3[C@H](OC(=O)[C@H]3C)[C@@H]12 | 109
CCOP(=S)(OCC)Oc1ccc2c(C)c(Cl)c(=O)oc2c1 | 118
COc1ccc(C(=O)CC(=O)O)c2c1C=CC(C)(C)O2 | 115
CCN1CCCC(OC(=O)C(c2ccccc2)c2ccccc2)C1.Cl (centres unmarked) | 90

SMILES | NORMALIZED SGLT1 ACTIVITY (%)
CC1(C)CC[C@]2(C(=O)O)CC[C@]3(C)C(=CCC4[C@@]5(C)CC[C@@H](O)C(C)(C)C5CC[C@]43C)C2C1 (some centres unmarked) | 133
Cl.N=C(N)NC(=N)Nc1ccccc1 | 136
COc1ccc2ccc(=O)oc2c1 | 130
CC(C)=CCCC1(C)C=Cc2c(O)c3c(c(CC=C(C)C)c2O1)OC12C(=CCCC1C(C)(C)O[C@@]2(C/C=C(\C)C(=O)O)C(=O)O)C3=O (some centres unmarked) | 39
CNC(C)[C@H](O)c1ccccc1.Cl (some centres unmarked) | 106
CC(=O)Oc1cc2c(c(C)c1OC(C)=O)CC1OC13[C@@]2(C)CC[C@@]1(C)C2C[C@](C)(C(=O)O)CC[C@]2(C)CC[C@]31C (some centres unmarked) | 204
CN(C)CCCN1c2ccccc2Sc2ccc(Cl)cc21 | 60
COc1ccc(C(=O)c2ccccc2)c(O)c1 | 26
O=C(/C=C/C=C/c1ccc2c(c1)OCO2)N1CCCCC1 | 87
COc1ccc2c(c1)[C@@]1(C)CC[C@@H](O)C[C@@H]1CC2 | 116
C1CCC(C(CC2CCCCN2)C2CCCCC2)CC1.O=C(O)/C=C\C(=O)O (centres unmarked) | 1
Nc1ccc(S(=O)(=O)NC(=O)c2ccccc2)cc1 | 100
CC1(C)C2CC(=O)O[C@@]3(C)C4=CC(=O)O[C@@H](c5ccoc5)[C@]4(C)CCC3[C@@]2(C)C=C[C@H]1O (some centres unmarked) | 132
CCN(CC)C(C)CN1c2ccccc2Sc2ccccc21.Cl (centres unmarked) | 46
O=C(O[C@@H]1Cc2c(O)cc(O)cc2O[C@@H]1c1cc(O)c(O)c(O)c1-c1c([C@H]2Oc3cc(O)cc(O)c3C[C@H]2OC(=O)c2cc(O)c(O)c(O)c2)cc(O)c(O)c1O)c1cc(O)c(O)c(O)c1 | 99
O=C(O)c1cn(C2CC2)c2cc(N3CCNCC3)c(F)cc2c1=O | 76
O=C1c2ccccc2C(=O)C1c1ccccc1 | 111
CCCCC1C(=O)N(c2ccccc2)N(c2ccc(O)cc2)C1=O (centres unmarked) | 109
ClC1=C(Cl)C2(Cl)C3C(Cl)C=CC3C1(Cl)C2(Cl)Cl (centres unmarked) | 57
Oc1c(Cl)c(Cl)c(Cl)c(Cl)c1Cl | 622

SMILES | NORMALIZED SGLT1 ACTIVITY (%)
Cl.Cl.N=C(NCCCCCCNC(=N)NC(=N)Nc1ccc(Cl)cc1)NC(=N)Nc1ccc(Cl)cc1 | 25
CCCCN1CCCCC1C(=O)Nc1c(C)cccc1C.Cl (centres unmarked) | 42
C/C=C(\C)C(=O)O[C@@H]1c2c(ccc3ccc(=O)oc23)OC(C)(C)[C@@H]1OC(C)=O | 5
Cn1c(=O)[nH]c2ncn(C)c2c1=O | 164
Oc1c(Br)cc(Br)c2cccnc12 | 50
OCCN1CCN(CCCN2c3ccccc3Sc3ccc(Cl)cc32)CC1 | 17
Cl.Nc1c(Br)cc(Br)cc1CNC1CCC(O)CC1 (centres unmarked) | 99
Cl.O=C(O)C1=CCNCC1 | 111
CC(=O)O[C@@H]1CC(=O)[C@@]2(C)C(CC(=O)[C@]3(C)C2CC[C@@]2(C)[C@H](c4ccoc4)OC(=O)C4OC423)C1(C)C (some centres unmarked) | 92
CC(=O)O[C@@](C)(CCC=C(C)C)C1CC=C(C)CC1 (some centres unmarked) | 112
Cc1cccc(CN2CCN(C(c3ccccc3)c3ccc(Cl)cc3)CC2)c1.Cl.Cl (centres unmarked) | 133
CN1CCc2c(c3ccccc3n2Cc2ccccc2)C1.O=S(=O)(O)c1cccc2c(S(=O)(=O)O)cccc12 | 69
CCCCCNC(=N)N/N=C/c1c[nH]c2ccc(OC)cc12.O=C(O)/C=C\C(=O)O | 141
O=C(O)c1cc(O)ccc1O | 145
CC(=O)O[C@@H]1CC[C@@]2(C)C(CC[C@]3(C)C2CC=C2C4CC(C)(C)CC[C@]4(C(=O)O)CC[C@]23C)C1(C)C (some centres unmarked) | 141
CN(C)CC/C=C1\c2ccccc2Sc2ccc(Cl)cc21.Cl | 87
Oc1ccc(Cl)cc1Cc1cc(Cl)ccc1O | 590
CC1(C)CC[C@]2(C)CC[C@]3(C)C(=CCC4[C@@]5(C)CC[C@H](O)C(C)(C)C5CC[C@]43C)C2C1 (some centres unmarked) | 91
CC(C)[N+]1(C)C2CC[C@@H]1C[C@@H](OC(=O)C(CO)c1ccccc1)C2.[Br-] (some centres unmarked) | 83
